Measurements: PubChem BioAssay AID454 (Sanford-Burnham Center for Chemical Genomics, 2006)
In all, about 10,000 compounds went through this assay and about 25 (0.2%) were called active.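 The calls were made as follows: active = compound among top-ranked inhibitors of TNF-induced VCAM-1 adhesion protein staining, with the hit upheld by image or statistical review; inactive = the rest, including hits rejected on review.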 Shown is part of a subset that was picked to be rich in actives.

assay: inhibitors of TNFa-induced VCAM-1 surface display, cell-based, plate reader, pooled HUVEC, TNFa stimulus (AID 454); conditions: HUVEC TNFa-induced VCAM-1 surface immunofluorescence; stronger effect = higher value,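 compound tested at 5 µM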

SMILES	inhibition
CCC(=O)N[C@@H]1CC(C(C)(C)NC(=O)CC)CC=C1C (some centres not stated)	inactive
COc1ccc(C(=O)Cn2c(N3CCCCC3)nc3c2c(=O)n(C)c(=O)n3C)cc1OC	inactive
S=C(NCC1CCCO1)n1nnc2ccccc21 (configuration not stated)	104% (active)
Cc1ccc(O)c(-c2cc(C(=O)Nc3ccc(S(=O)(=O)N4CC(C)OC(C)C4)cc3)[nH]n2)c1 (configuration not stated)	inactive
C[C@]12CC[C@H]3[C@@H](CCC4=CC(=O)CC[C@@]43C)[C@@H]1CC[C@@H]2C(=O)CO	inactive
Clc1ccc(Cl)c(-c2nn3c(Cn4cnc5ccccc54)nnc3s2)c1	inactive
C/C(NC1CCCC1)=C(/C#N)C(N)=O	inactive
O=C(Cn1cnc2ccccc2c1=O)NCCC(=O)N1CCN(c2ccccc2)CC1	inactive
Cc1nn(-c2ccc(F)cc2)c2c1cc(C#N)c1nc3ccccc3n12	inactive
COc1ccccc1NC(=O)CSc1nnc(-c2ccncc2)n1CC1CCCO1 (configuration not stated)	inactive
O=C1c2ccccc2C(Nc2ccc(-c3nc4ccccc4[nH]3)cc2)N1Cc1ccco1 (configuration not stated)	inactive
CCc1nnc2c3cnn(-c4ccccc4)c3ncn12	inactive
CCOC(=O)C(NC(=O)CC)(Nc1ccc(S(=O)(=O)Nc2onc(C)c2C)cc1)C(F)(F)F (configuration not stated)	inactive
Cn1c(-c2ccccc2)cc(=O)c2ccccc21	inactive
COc1ccc(CCNc2nc(N3CCOCC3)nc(N3CCOCC3)n2)cc1OC	inactive
CCCCC(=O)NCCNc1nc2c(c(=O)n(C)c(=O)n2C)n1Cc1ccccc1	inactive
O=C(Nc1ccc2c(c1)OCCO2)C1CCCN1S(=O)(=O)c1cccc2cccnc12 (configuration not stated)	inactive
O=C(c1ccco1)N1CCN(c2cccc(Cl)c2)CC1	inactive
O=C1c2ccccc2C(Nc2ccc3nc(-c4cccnc4)[nH]c3c2)N1Cc1ccco1 (configuration not stated)	79.2% (active)
CO[C@H]1C[C@@H]2CC[C@@H](C)[C@@](O)(O2)C(=O)C(=O)N2CCCC[C@H]2C(=O)O[C@H]([C@H](C)C[C@@H]2CC[C@@H](O)[C@H](OC)C2)CC(=O)[C@H](C)C=C(C)[C@@H](O)[C@@H](OC)C(=O)[C@H](C)C[C@H](C)C=CC=CC=C1C	88.8% (active)
COc1ccc(C2CC(c3ccc(Cl)cc3Cl)n3nc(N)nc3N2)cc1 (configuration not stated)	inactive
Cc1cc(NC(=O)CSc2nnc(COc3cccc(C)c3C)n2Cc2ccco2)no1	inactive
c1cc2c(cc1Nc1nc(-c3ccc4c(c3)OCO4)cs1)OCCO2	inactive
Nc1nc(SCc2ccc(Cl)cc2Cl)n[nH]1	inactive
C=CS(=O)(=O)c1ccc(Oc2ccc(S(=O)(=O)C=C)cc2)cc1	100% (active)
CCC1CCCCN1S(=O)(=O)c1ccc(C(=O)Nc2nnc(-c3cccs3)o2)cc1 (configuration not stated)	inactive

SMILES	inhibition
Cc1ccc2nc(C3CCN(CC(=O)N4CCCCCC4)CC3)[nH]c2c1	inactive
CCOC(=O)C(C(C)=O)c1nc(C)nc2c1nnn2Cc1ccccc1Cl (configuration not stated)	inactive
O=S1(=O)C=C(Sc2nc3ccccc3s2)c2ccccc21	110% (inactive)
S=c1[nH]nc(-c2ccco2)n1-c1cccc2ccccc12	inactive
COc1ccc(N2CCN(c3ncnc4c3cnn4-c3ccc(C)cc3C)CC2)cc1	inactive
CCN(CC)CCOC(=O)c1c(C)oc2ccc(O)cc12	inactive
CC(=O)N1CCN(S(=O)(=O)c2cccc(C(=O)Nc3ccc4c(c3)CCC4)c2)CC1	inactive
CCOC(=O)c1ccc(NC(=O)CSCc2ccco2)cc1	inactive
CCN1CCN(C(c2ccc(F)cc2)c2nnnn2Cc2cccs2)CC1 (configuration not stated)	inactive
COC(=O)C1=C(C)N(c2ccc(C(=O)OC)cc2)C(=O)C1	inactive
N/C(Cn1nnc(-c2ccccc2)n1)=N\O	inactive
CCc1nc(C)c(C#N)c2cc(OC)c(OC)cc12	inactive
O=C(O)/C=C/c1ccc(O)c(O)c1	inactive
CCOC(=O)C1CCN(c2c(NC3CCCc4ccccc43)c(=O)c2=O)CC1 (configuration not stated)	inactive
COc1ccc(OC)c(C2C(C(=O)Nc3cccnc3)=C(C)NC3=C2C(=O)CCC3)c1 (configuration not stated)	inactive
CCOC(=O)c1cccc(NC(=O)CSc2nc3cccnc3n2C)c1	inactive
CCOc1ccccc1NC(=O)CCN1CCN(S(=O)(=O)c2ccc(Br)cc2)CC1	inactive
Cc1nc(-c2ccccc2)sc1C(N)=O	inactive
CCOC(=O)N1CCN(C(=O)COc2cc(=O)n(C)c3ccccc23)CC1	inactive
COc1ccc(C(=O)N2CCN(c3nc4cc(C)ccc4cc3C#N)CC2)c(OC)c1	inactive
CC(=O)OCC(=O)[C@H]1CC[C@H]2[C@@H]3CCC4=CC(=O)CC[C@]4(C)[C@H]3CC[C@]12C	inactive
Cn1c(=O)[nH]c(=O)c2[nH]c(CN3CCN(C(=O)c4ccco4)CC3)nc21	inactive
Cc1[nH]n(C(N)=S)c(=O)c1C(c1ccccc1)C(C#N)C#N (configuration not stated)	inactive
CCOC(=O)c1ccc(N=c2sc(C(=O)OC)cc(=O)n2Cc2ccco2)cc1	95.5% (active)
Cc1cc(C)n(-c2nc3ccccc3c(=O)n2OCCOc2ccccc2)n1	inactive
O=C(CN(Cc1ccc(F)cc1)C(=O)Cn1nnc2ccccc21)NCC1CCCO1 (configuration not stated)	inactive
